Experimental findings from PubChem BioAssay (Tox21) are described below.

Assay [1] is described as follows: qHTS assay to identify small molecule agonists of the vitamin D receptor (VDR) signaling pathway - cell viability counter screen (AID 743224). Further: series mostly up to about 63 µM; nearly all actives have a fitted effect of over 50% in size. A digest of the protocol: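 Here cell health was gauged by luminescent ATP detection (CellTiter-Glo, 30 min RT) in VDR-bla cells that had been incubated with test compounds for 16 h at 37C and 5% CO2.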
Assay [2] is described as follows: qHTS assay to identify small molecule antagonists of the vitamin D receptor (VDR) signaling pathway - cell viability counter screen (AID 743225). Further: nearly all actives have a fitted effect of over 50% in size. A digest of the protocol: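 Compounds were pinned onto VDR-bla HEK 293T cells together with 1-alpha,25-dihydroxyvitamin D3 at 3 nM final. After 16 h at 37C and 5% CO2 plus the reporter readout, cell viability was measured by CellTiter-Glo luminescence (30 min, room temperature).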

Assay [3] can be described thus: qHTS assay to identify small molecule agonists of the NFkB signaling pathway (AID 1159509; active means well fitted curve in the direction sought with a large enough effect in the signal ratio in the repeat runs, not every such curve was filed as active; the % refers to the signal ratio; further: series mostly up to about 61 µM). The method in brief:
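ME-180 NFkB-bla, 2,000 cells/well, overnight plating; cpd pinned in DMSO, 5 h 37 C; B/G FRET substrate 1.5 h RT; ex 405, em 460/530 nm.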

Assay [4] is described as follows: qHTS assay to identify small molecule agonists of the NFkB signaling pathway - cell viability counter screen (AID 1159515; calls by dose curve; further: series mostly up to about 61 µM; nearly all actives have a fitted effect of over 55% in size). A digest of the protocol:
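5 hr compound treatment of NFkB-bla ME-180 cells (2,000/well, seeded overnight beforehand), followed by reporter substrate for 1.5 hr. CellTiter-Glo added afterward; luminescence after 30 min RT.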

A short description of assay [5]: qHTS assay to identify small molecule agonists of the endoplasmic reticulum stress response signaling pathway (AID 1159516; active means well fitted activation curve with a large enough effect in the signal ratio in the repeat runs, not every such curve was filed as active; the % refers to the signal ratio). A digest of the protocol:
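Reporter HeLa cells (ESRE-beta-lactamase) underwent 5 hr compound incubation at 37 C and 5% CO2 in quantitative HTS format. Detection followed 2 hr of FRET substrate loading at room temperature.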

The nature of assay [6]: qHTS assay to identify small molecule agonists of the endoplasmic reticulum stress response signaling pathway - cell viability counter screen (AID 1159517; calls by dose curve;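 further: HeLa cells carrying an ER stress response element beta-lactamase reporter; series mostly up to about 61 µM; nearly all actives have a fitted effect of over 50% in size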). The method in brief: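 ESRE-bla HeLa cells, 1,500 per well, seeded overnight then treated with compounds for 5 hr at 37 C. After the beta-lactamase read, viability in the same wells is measured by CellTiter-Glo luminescence after 30 min at room temperature.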

Assay [7] in a line: qHTS assay to identify small molecule antagonists of the retinoid-related orphan receptor gamma (ROR-gamma) signaling pathway - cell viability counter screen (AID 1159520). Further: nearly all actives have a fitted effect of over 50% in size. The method in brief: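 Tet-on ROR gamma CHO cells were given compounds for 2 hr, then doxycycline hyclate at 1 uM final, and incubated 16 hr at 37 C. Viability was measured as ATP content by CellTiter-Glo luminescence.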

The target in assay [8] is Nuclear receptor ROR-gamma (Homo sapiens) (UniProt P51449). Put plainly: qHTS assay to identify small molecule antagonists of the retinoid-related orphan receptor gamma (ROR-gamma) signaling pathway (AID 1159521). The method in brief: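 Test compounds were applied to Tet-on RORγ CHO cells 2 h ahead of doxycycline hyclate (1 uM final). Luciferase reporter activity was quantified by luminescence after 16 h at 37 C and 5% CO2.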

The nature of assay [9]: qHTS assay to identify small molecule agonists of the AP-1 signaling pathway - cell viability counter screen (AID 1159525; calls by dose curve; further: nearly all actives have a fitted effect of over 55% in size). A digest of the protocol:
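AP-1-bla ME-180 cells in Opti-MEM with 0.5% dialyzed FBS, compound exposure 5 h at 37 C in 15-point titration. Viability read in the same wells as ATP content by CellTiter-Glo luminescence, normalised to tetra-n-octylammonium bromide and DMSO controls.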

A short description of assay [10]: qHTS assay to identify small molecule agonists of the AP-1 signaling pathway (AID 1159526; calls by dose curve).
Assay [11] addresses Retinoic acid receptor RXR-alpha (Homo sapiens) (UniProt P19793). As to the kind of experiment: qHTS assay to identify small molecule agonists of the RXR signaling pathway (AID 1159527; calls by dose curve; further: nearly all actives have a fitted effect of over 35% in size). The method in brief: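 Using 9-cis retinoic acid as the reference agonist, chemicals were tested in HEK 293T cells […] for 16 hr; substrate loading lasted 2 hr at room temperature.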

Assay [12] can be described thus: qHTS assay to identify small molecule agonists of the RXR signaling pathway - cell viability counter screen (AID 1159529). A digest of the protocol:
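Compounds dissolved in DMSO were pinned onto HEK 293T cells carrying a beta-lactamase reporter under RXR-alpha control and incubated 16 hr. Cytotoxicity was then quantified by CellTiter-Glo luminescence.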

Assay [13] in a line: qHTS assay to identify small molecule antagonists of the retinoid acid receptor (RAR) signaling pathway - cell viability counter screen (AID 1159551). Further: nearly all actives have a fitted effect of over 35% in size. A digest of the protocol: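 Seed C3RL4 cells; next day add compound, then retinol to 1 uM final; incubate 6 h at 37 C; add CellTiter-Glo; read luminescence after 30 min at RT.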
Assay [14] in a line: qHTS assay to identify small molecule antagonists of the retinoic acid receptor (RAR) signaling pathway (AID 1159552; further: nearly all actives have a fitted effect of over 50% in size; further: potency means the concentration at half of the fitted maximal effect). A digest of the protocol: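 Test chemicals and DMSO controls were pin-transferred onto C3RL4 cells a day after seeding; retinol (1 uM final) followed at once. Luminescent reporter output was quantified after 6 hr of co-incubation and 30 min with detection reagent.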

The nature of assay [15]: qHTS assay to identify small molecule agonists of the retinoic acid receptor (RAR) signaling pathway (AID 1159553). Further: potency means the concentration at half of the fitted maximal effect. A digest of the protocol:
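Activation of retinol signaling was monitored via a RARE luciferase reporter in C3RL4 cells. After 6 hr compound treatment at 37 C, detection reagent was added for 30 min at room temperature before luminescence reading.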

A short description of assay [16]: qHTS assay to identify small molecule antagonists of the estrogen related receptor (ERR) signaling pathway - cell viability counter screen (AID 1224818).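 Further: series mostly up to about 46 µM; viability measured after 17.5 h of compound exposure.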 The method in brief: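 In the same ERR cell assay, compound-treated wells (17.5 h, 37 C) were multiplexed with a fluorogenic viability reagent, CellTiter-Fluor, read after 30 min to flag cytotoxic substances.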

A short description of assay [17]: qHTS assay to identify small molecule antagonists of the estrogen related receptor (ERR) signaling pathway (AID 1224819). A digest of the protocol:
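qHTS in ERR cells, 2,000/well, 1536 format. Cpd (DMSO) added after 6 h settle, 18 h 37 C. One-Glo luminescence, 30 min RT.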

Assay [18] is described as follows: qHTS assay to identify small molecule agonists of the estrogen related receptor (ERR) signaling pathway (AID 1224820). The method in brief:
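Cells: ERR line from NTP, 2,000/well. Pre-incubation 6 h, 37 C/5% CO2. Compound (DMSO) pin transfer, 18 h 37 C. One-Glo, 30 min RT, luminescence.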

In assay [19] the test system is estrogen-related receptor alpha (ERRalpha) with PGC-1alpha coactivator, human. As to the kind of experiment: qHTS assay to identify small molecule antagonists of the estrogen related receptor signaling pathway with the pleiotropic PPARgamma coactivator (PGC) (AID 1224821; calls by dose curve). The method in brief:
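Luminescent read-out (One-Glo, 30 min at room temperature) following 18 h treatment of PGC/ERR cells at 37 C with compounds delivered in DMSO. Cells had settled 6 h at 37 C/5% CO2 before dosing.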

Values joined by “and” are separate entries in the source; they are usually repeats but may differ in a detail not shown here. Equal entries are not always repeated. Inconclusive results are not listed. Active and inactive are the calls of the source. Unless noted, the call rests on the fitted dose curve; in most records, active means well fitted curve in the direction sought with a large enough effect in the repeat runs; inconclusive means weak or mixed curves; inactive means no such curve, though single readings can be large; an effect the other way counts as inactive or inconclusive.

Chain of Retinoic acid receptor RXR-alpha (Homo sapiens) (P19793 whole entry, looked up): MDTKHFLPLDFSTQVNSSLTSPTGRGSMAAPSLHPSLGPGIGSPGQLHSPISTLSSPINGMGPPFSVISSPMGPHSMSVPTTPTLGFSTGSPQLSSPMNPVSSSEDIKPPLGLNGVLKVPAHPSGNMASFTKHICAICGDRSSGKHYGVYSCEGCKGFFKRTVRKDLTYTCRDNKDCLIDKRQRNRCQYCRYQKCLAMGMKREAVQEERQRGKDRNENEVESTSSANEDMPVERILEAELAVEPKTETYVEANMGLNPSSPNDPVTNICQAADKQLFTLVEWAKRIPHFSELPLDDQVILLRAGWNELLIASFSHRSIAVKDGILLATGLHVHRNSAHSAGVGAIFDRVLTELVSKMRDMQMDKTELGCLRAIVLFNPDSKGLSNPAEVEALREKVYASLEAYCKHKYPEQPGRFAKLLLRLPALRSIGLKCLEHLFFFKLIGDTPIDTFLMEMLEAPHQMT

On to `C=C(C#N)C(=O)OCC`, for which the Potency entry in [1], in [2], in assay [6], in assay [7], in assay [8] and in [9] was “inactive” throughout. Also, the Potency result in [10], in assay [11], in assay [12], in assay [13], in [14] and in [15] was “inactive” in each case. In addition, the result in [3], in assay [4] and in [5] was inactive.

Regarding `CCCCOCCOCCOC(=O)CCCCC(=O)OCCOCCOCCCC`, the Potency entry in assay [1], in assay [2], in [6], in assay [7], in [8] and in assay [9] was “inactive” in each case. Moreover, the Potency entry in assay [10], in assay [11], in assay [12], in assay [13], in assay [14] and in assay [15] was “inactive” in each case. For the same compound, the result in assay [3], in assay [4] and in assay [5] was inactive.

Regarding `CC(=O)CCc1ccccc1`, the Potency result in assay [1], in assay [2], in assay [6], in [8], in assay [9] and in assay [10] was “inactive” each time. In addition, the Potency result in assay [11], in assay [12], in assay [13], in assay [14] and in assay [15] was “inactive” in each case. For the same compound, the compound was called inactive in assay [3], in assay [4] and in [5].

In the case of `CCCCCC/C=C/CCCCCCCC(=O)O`, the Potency result in [1], in assay [2], in assay [6], in assay [8], in [9] and in assay [10] was “inactive” each time. The Potency entry in assay [11], in assay [12], in assay [13], in [14] and in assay [15] was “inactive” in each case. In addition, the outcome in [3], in assay [4] and in [5] was inactive.

`CC#C[C@]1(O)CC[C@H]2[C@@H]3CCC4=CC(=O)CCC4=C3[C@@H](c3ccc(N(C)C)cc3)C[C@@]21C`: the Potency result in [1], in assay [2], in [6], in [7], in [9] and in assay [10] was “inactive” throughout. Moreover, the Potency entry in assay [12], in [13] and in assay [18] was “inactive” throughout. Also, the call in [3], in [4], in assay [5] and in [16] was inactive. In addition, the Potency in assay [14] is 27.3 µM (active) and 26.6 µM (active); in assay [17], 22 µM (active); in [19] it was 21.1 µM (active).

As for `CC(C)(C)C1CCC(O)CC1` (centres undefined), the Potency result in [1], in assay [2], in assay [6], in assay [8], in [9] and in assay [10] was “inactive” throughout. Besides, the Potency entry in [11], in assay [12], in assay [13], in assay [14] and in [15] was “inactive” throughout. Also, the call in assay [3], in assay [4] and in assay [5] was inactive.

With `CC1Cc2ccccc2N1NC(=O)c1ccc(Cl)c(S(N)(=O)=O)c1` (centres undefined), the Potency result in [1], in [2], in assay [6], in [7], in assay [9] and in [10] was “inactive” each time. Also, the Potency entry in assay [11], in assay [12], in assay [13], in [14] and in assay [15] was “inactive” in each case. In addition, the compound was called inactive in assay [3], in [4] and in [5].

As for `OC[C@@H](O)[C@@H](O)[C@H](O)[C@@H](O)CO`, the Potency entry in [1], in assay [2], in assay [6], in assay [7], in assay [9] and in assay [10] was “inactive” in each case. Further, the Potency result in assay [11], in [12], in assay [13], in assay [14] and in [15] was “inactive” in each case. The compound was called inactive in assay [3], in [4] and in [5].

On to `O=S(=O)(Oc1ccc(Cl)cc1Cl)c1ccccc1`, for which the Potency result in assay [1], in assay [2], in assay [6], in assay [7], in assay [9] and in [10] was “inactive” each time. The Potency result in [12], in assay [13] and in [14] was “inactive” in each case. Besides, the compound was classed as inactive in assay [3], in assay [4] and in assay [5]. Besides, the Potency in assay [15] is 68.6 µM (active).
